Each structure is given as a SMILES string. “And” between values parts separate entries of the source, which are not always exact repeats. Identical values can stand only once. Records with an inconclusive call do not appear. The source made the active and inactive calls. Unless noted, calls come from the whole dose curve; as a rule, active = well fitted curve in the direction sought with a large enough effect; inconclusive = small, poorly fitted or top-dose-only effect, or another doubt; inactive = no such curve, though single readings can be large; an effect the other way counts as inactive or inconclusive.

36 compounds from PubChem BioAssay (NCATS) can be followed below.

The nature of assay [1]: Cellular Toxicity (caspase-3) Jurkat (AID 655).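 Note: cells exposed to compound for 16 h at 37 °C before reading.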 Particulars: Jurkat caspase-3 activation, luminescence; caspase-3 activation: at 92.2 µM (top of the series), DMSO = 0%, tamoxifen = 100%. The essentials:
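Jurkat cells (5000/well) in complete medium exposed 16 h at 37 C; caspase-3/7 activity read by Caspase-Glo luminescence after 20 min at room temperature. Normalized to DMSO and 100 uM tamoxifen; AC50 from Hill fits.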

Assay [2] deals with Estrogen receptor (Homo sapiens) (UniProt P03372). Briefly: qHTS assay for small molecule agonists of estrogen receptor alpha signaling (AID 588514; calls by dose curve;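 note: 0% = vehicle only and 100% = reference agonist; nearly all actives have a fitted effect of over 70% in size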). The essentials: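 Efficacy is expressed against 20 nM 17-beta-estradiol (100%) and DMSO basal (0%); EC50 from Hill equation. Assay: beta-lactamase reporter in ER-alpha-UAS-bla HEK 293 cells, 18 h compound incubation, CCF4 detection.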
Estrogen receptor (Homo sapiens), sequence (P03372 whole entry, looked up): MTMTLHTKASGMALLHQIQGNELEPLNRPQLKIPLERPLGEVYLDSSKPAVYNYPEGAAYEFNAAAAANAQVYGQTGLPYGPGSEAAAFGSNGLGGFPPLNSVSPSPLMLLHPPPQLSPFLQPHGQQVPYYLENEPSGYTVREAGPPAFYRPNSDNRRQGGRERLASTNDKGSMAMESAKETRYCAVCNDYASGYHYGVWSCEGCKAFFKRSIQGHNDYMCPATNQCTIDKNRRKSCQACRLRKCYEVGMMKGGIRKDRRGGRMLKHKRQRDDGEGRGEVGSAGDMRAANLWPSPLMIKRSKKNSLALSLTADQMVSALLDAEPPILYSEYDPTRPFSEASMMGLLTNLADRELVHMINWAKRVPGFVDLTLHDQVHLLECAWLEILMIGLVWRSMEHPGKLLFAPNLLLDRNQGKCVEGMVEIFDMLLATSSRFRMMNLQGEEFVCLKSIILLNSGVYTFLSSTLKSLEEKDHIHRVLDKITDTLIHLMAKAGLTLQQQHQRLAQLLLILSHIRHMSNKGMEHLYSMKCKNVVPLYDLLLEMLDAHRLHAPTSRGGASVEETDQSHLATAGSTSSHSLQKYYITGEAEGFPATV
A general note: Quantitative high-throughput screening tests each substance at several concentrations.

Assay [3] addresses Glucocorticoid receptor (Homo sapiens) (UniProt P04150). Description: qHTS assay for small molecule agonists of glucocorticoid receptor signaling (AID 588532; active = well fitted curve in the direction sought with a large enough effect in the signal ratio, with a control signal flat; the % refers to the signal ratio;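 note: 100% = dexamethasone at 0.1 µM and 0% = DMSO only wells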). Particulars: HeLa MMTV-bla, beta-lactamase ratio, agonist, 18 h; activation: stronger effect = higher value, percent of dexamethasone control, DMSO zero. The method, boiled down: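 Stimulation of a glucocorticoid response element-driven beta-lactamase gene was measured in HeLa cells. Responses were scaled between DMSO basal and 0.1 uM dexamethasone, then fitted for half-maximal stimulation.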

Assay [4] concerns the target Vitamin D3 receptor (Homo sapiens) (UniProt P11473). Briefly: qHTS assay for small molecule agonists of vitamin D receptor signaling (AID 588543; calls by dose curve;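 note: 0% = DMSO basal and 100% = reference agonist control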). The method, boiled down: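 VDR-UAS-bla HEK293T cells, 2000/well, 2% charcoal-stripped FBS; compound titration 16 h at 37 C; CCF4 beta-lactamase ratio read. Normalized to 50 nM 1-alpha,25-dihydroxyvitamin D3 (100%) and DMSO; Hill fit gives EC50, efficacy.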

Assay [5] has as its target Retinoic acid receptor RXR-alpha (Homo sapiens) (UniProt P19793). Briefly: qHTS assay for small molecule agonists of retinoid X receptor alpha signaling (AID 588544; calls by dose curve;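 note: 0% = DMSO basal wells and 100% = reference agonist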).
The target of assay [6] is Thyroid hormone receptor beta (Homo sapiens) (UniProt P10828). Briefly: qHTS assay for small molecule agonists of thyroid hormone receptor beta signaling (AID 588545; calls by dose curve). The essentials:
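In this cell-based screen, titrated compounds act on HEK 293 cells held in medium with 2% charcoal/dextran FBS, NEAA and pyruvate for 18 hrs at 37 C. Responses are expressed relative to T3 (10 nM) as 100% and basal DMSO as 0%.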

Assay [7] has the same target. Briefly: qHTS assay for small molecule antagonists of thyroid hormone receptor beta signaling (AID 588547; active = well fitted inhibition curve with a large enough effect in the signal ratio, with a control signal flat, not every such curve was filed as active; the % refers to the signal ratio;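 note: cells stimulated with 0.4 nM T3 agonist during compound exposure; % is set by controls: 0 for no effect and ±100 for the full control effect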). Conditions: TR-UAS-bla HEK293, beta-lactamase ratio, antagonist mode, 18 h. The method, boiled down:
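TR-UAS-bla GripTite HEK293 cells in 2% charcoal/dextran FBS medium were preincubated 4 h at 37 C, given compound (0.59 nM to 92 uM) plus 0.4 nM T3 (final) for 18 h, then CCF4 for 2 h at RT; Hill fit gave IC50.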

Assay [8] in a line: qHTS assay for small molecule antagonists of retinoid X receptor alpha signaling (AID 588546).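 Note: cells stimulated with 9-cis-retinoic acid as agonist; % is set by controls: 0 for no effect and ±100 for the full control effect.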 Particulars: HEK293T RXRa-UAS-bla, beta-lactamase ratio, antagonist mode; measured here: W530 green channel, cytotoxicity proxy. The essentials: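 Beta-lactamase reporter inhibition, read as CCF4 fluorescence ratio (ex 405, em 460/530 nm) after 2 h at RT. HEK293T UAS-bla cells, 2500/well, were stimulated with 9-cis-RA at 500 or 100 nM final alongside test compound for 18 h at 37 C.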

Assay [9] is described as follows: qHTS assay for small molecule agonists of the antioxidant response element (ARE) signaling pathway (AID 651741; active = well fitted activation curve with a large enough effect in the signal ratio; the % refers to the signal ratio; note: potency is the fitted concentration of half-maximal effect). The method, boiled down:
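Reporter: beta-lactamase under ARE, stably in HepG2. Exposure: 16 h, 37 C, compounds delivered in DMSO by pin tool after 5 h cell preincubation. Readout: FRET substrate fluorescence after 2 h at RT.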

For assay [10], the target named is Tyrosyl-DNA phosphodiesterase 1 (Homo sapiens) (UniProt Q9NUW8). Description: Confirmation Assay for Inhibitors of Tyrosyl-DNA Phosphodiesterase (TDP1) (AID 489007). Note: potency is the fitted concentration of half-maximal effect; nearly all actives have a fitted effect of over 40% in size. Particulars: recombinant human TDP1 enzymatic activity, dose-response. The method, boiled down: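 Compounds are preincubated 15 min at room temperature with 1 nM recombinant human Tdp1. The reaction starts on adding 15 nM FITC-phosphotyrosine DNA substrate, runs 5 min, and is detected by AlphaScreen beads after 10 min.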
Tyrosyl-DNA phosphodiesterase 1 (Homo sapiens), sequence (Q9NUW8 whole entry, looked up): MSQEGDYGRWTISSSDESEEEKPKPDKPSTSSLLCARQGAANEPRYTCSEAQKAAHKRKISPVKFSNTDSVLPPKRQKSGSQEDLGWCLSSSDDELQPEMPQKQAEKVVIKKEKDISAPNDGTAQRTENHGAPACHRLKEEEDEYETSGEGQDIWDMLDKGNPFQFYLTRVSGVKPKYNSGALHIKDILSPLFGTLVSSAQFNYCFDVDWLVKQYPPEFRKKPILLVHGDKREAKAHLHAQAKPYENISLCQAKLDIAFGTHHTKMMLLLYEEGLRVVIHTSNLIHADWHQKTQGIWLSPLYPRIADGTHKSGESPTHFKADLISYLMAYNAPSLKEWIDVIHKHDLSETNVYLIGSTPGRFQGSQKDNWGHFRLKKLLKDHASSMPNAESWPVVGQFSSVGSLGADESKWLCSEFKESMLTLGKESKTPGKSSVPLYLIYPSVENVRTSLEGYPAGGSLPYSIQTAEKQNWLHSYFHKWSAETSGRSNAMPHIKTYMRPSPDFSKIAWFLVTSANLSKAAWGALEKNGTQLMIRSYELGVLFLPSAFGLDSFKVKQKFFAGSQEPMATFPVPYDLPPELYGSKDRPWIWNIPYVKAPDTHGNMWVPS

Assay [11] deals with Luciferin 4-monooxygenase (Photinus pyralis) (UniProt P08659). Description: Biochemical firefly luciferase enzyme assay for NPC (AID 624030).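 Note: purified P. pyralis luciferase at 10 nM with luciferin and ATP substrate; 0% = DMSO and -100% = full luciferase inhibition by PTC124 control; nearly all actives have a fitted effect of over 70% in size.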 The essentials: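 Counter-screen for direct inhibition of the luciferase enzyme by approved-drug library compounds, run at 10 nM enzyme in 50 mM Tris acetate (final). Luminescence was read within 5 min of enzyme-buffer addition and normalized to PTC124 versus DMSO (0%).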
Luciferin 4-monooxygenase (Photinus pyralis), sequence (P08659 whole entry, looked up): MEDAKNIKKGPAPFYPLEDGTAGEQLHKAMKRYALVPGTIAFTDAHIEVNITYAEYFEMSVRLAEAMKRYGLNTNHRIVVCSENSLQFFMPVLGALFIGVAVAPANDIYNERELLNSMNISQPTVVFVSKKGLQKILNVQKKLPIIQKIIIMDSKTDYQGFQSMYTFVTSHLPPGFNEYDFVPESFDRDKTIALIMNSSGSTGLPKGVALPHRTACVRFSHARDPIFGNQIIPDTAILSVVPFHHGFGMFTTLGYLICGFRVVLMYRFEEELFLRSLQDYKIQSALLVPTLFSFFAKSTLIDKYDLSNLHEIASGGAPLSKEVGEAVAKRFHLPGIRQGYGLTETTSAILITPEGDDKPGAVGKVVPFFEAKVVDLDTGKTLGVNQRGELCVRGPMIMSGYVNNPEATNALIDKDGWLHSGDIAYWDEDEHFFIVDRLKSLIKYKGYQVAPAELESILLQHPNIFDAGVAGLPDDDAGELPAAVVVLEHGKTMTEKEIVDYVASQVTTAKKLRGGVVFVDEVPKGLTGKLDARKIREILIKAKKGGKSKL

Assay [12] can be described thus: S16 Schwann cell PMP22 intronic element beta-lactamase assay (AID 624044; calls by dose curve;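 note: 0% = DMSO and -100% = potassium clavulanate positive control; nearly all actives have a fitted effect of over 15% in size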). Conditions: S16 rat Schwann cells, PMP22 element beta-lactamase FRET, 24 h; ratio activity, negative = inhibition: at 38.3 µM (top of the series). The method, boiled down:
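Beta-lactamase reporter under a PMP22 intronic regulatory element in stable S16 rat Schwann cells; 24 h compound exposure. 460 nm blue signal normalized between DMSO (0%) and potassium clavulanate, with 535 nm FRET tracking viability; curves classed by r2 and response.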

Vitamin D3 receptor (Homo sapiens), sequence (P11473 whole entry, looked up): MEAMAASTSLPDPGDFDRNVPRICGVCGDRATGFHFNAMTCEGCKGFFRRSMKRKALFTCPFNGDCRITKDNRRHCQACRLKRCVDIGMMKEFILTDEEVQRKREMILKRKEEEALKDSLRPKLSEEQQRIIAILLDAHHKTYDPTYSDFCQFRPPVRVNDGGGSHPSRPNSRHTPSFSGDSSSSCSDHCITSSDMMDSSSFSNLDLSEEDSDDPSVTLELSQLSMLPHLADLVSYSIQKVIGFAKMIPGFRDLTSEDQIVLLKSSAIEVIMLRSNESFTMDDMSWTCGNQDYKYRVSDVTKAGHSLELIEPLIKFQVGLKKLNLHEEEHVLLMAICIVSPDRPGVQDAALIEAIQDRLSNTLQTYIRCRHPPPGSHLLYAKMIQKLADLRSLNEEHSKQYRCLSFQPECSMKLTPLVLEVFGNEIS
Thyroid hormone receptor beta (Homo sapiens), sequence (P10828 whole entry, looked up): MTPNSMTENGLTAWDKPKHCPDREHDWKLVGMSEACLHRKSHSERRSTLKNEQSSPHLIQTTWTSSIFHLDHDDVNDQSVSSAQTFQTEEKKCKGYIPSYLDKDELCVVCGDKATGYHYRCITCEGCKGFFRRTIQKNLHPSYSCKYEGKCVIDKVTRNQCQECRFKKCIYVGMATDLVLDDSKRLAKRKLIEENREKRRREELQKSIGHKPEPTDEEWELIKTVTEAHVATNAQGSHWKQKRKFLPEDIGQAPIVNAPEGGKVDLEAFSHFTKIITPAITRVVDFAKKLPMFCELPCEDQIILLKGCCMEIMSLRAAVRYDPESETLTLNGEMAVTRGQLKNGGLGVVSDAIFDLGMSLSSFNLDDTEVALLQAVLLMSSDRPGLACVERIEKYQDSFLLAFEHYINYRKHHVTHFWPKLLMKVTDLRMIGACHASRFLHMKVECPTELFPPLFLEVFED
Glucocorticoid receptor (Homo sapiens), sequence (P04150 whole entry, looked up): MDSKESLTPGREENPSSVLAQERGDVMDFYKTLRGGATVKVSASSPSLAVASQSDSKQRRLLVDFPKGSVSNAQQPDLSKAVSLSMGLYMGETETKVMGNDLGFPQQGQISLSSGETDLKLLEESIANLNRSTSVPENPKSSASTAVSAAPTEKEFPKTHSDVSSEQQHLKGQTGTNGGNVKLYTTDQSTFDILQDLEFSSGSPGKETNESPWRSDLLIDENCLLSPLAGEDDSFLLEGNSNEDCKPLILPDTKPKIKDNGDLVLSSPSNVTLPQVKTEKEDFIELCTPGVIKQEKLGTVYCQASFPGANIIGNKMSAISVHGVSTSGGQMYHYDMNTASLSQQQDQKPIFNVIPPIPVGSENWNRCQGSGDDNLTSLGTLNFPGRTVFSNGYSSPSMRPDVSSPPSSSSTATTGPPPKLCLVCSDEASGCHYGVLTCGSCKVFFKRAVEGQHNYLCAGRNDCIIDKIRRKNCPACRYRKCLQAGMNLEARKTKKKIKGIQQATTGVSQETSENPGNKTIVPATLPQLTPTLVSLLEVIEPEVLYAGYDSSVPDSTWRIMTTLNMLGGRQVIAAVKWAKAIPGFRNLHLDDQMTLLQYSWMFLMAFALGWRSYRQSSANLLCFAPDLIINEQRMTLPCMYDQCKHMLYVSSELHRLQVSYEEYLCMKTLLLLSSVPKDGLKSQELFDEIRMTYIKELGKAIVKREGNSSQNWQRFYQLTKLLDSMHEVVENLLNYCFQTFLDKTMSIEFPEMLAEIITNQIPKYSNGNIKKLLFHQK
Retinoic acid receptor RXR-alpha (Homo sapiens), sequence (P19793 whole entry, looked up): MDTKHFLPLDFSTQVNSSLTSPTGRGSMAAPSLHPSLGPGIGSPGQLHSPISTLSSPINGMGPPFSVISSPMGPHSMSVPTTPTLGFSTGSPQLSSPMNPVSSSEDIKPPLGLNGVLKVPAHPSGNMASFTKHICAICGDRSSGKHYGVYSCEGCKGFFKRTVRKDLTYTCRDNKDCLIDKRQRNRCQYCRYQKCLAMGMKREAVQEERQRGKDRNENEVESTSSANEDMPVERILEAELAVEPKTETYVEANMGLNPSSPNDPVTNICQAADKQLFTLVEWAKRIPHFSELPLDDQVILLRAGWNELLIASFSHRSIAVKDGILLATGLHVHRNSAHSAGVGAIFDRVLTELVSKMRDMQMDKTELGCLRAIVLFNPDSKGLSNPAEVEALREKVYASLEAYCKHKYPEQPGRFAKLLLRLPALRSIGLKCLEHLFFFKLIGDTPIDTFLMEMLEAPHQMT

For the compound `Clc1ccc(C(c2ccc(Cl)cc2)C(Cl)Cl)cc1`, in assay [1], the caspase-3 activation was 22.6% (inactive). In addition, the Potency entry in [2], in assay [5] and in assay [6] was “inactive” each time. Moreover, the activation in [3] was -2.1% (inactive). Moreover, the call in assay [4] was inactive. Besides, the activity change % (negative = inhibition) in assay [7] was -7.83% (inactive) and -28.4% (inactive).

For `CC(C)CC(C)Nc1ccc(Nc2ccccc2)cc1` (stereo unspecified), the caspase-3 activation in assay [1] was 17.5% (inactive). Moreover, the activation in [3] was 4.35% (inactive). Also, in assay [4], the call was inactive. Also, in [8], the max response is -4.53%. For the same compound, the Potency in assay [9] was 59.6 µM (active).

As to `CCOC(=O)C1CCN(/C=C2/C(=O)NC(=O)N(Cc3ccco3)C2=O)CC1`, the Potency in assay [10] was 44.7 µM (active).

Take `CCc1nnc(NC(=O)CSc2ccc(-c3ccco3)nn2)s1`: the Potency in [10] is 15.8 µM (active).

On to `CCOC(=O)CCCc1cc[c]([Sb](=[O])([OH])[OH])cc1`, for which, in assay [10], the Potency is 0.794 µM (active).

With `CN(C)c1ccc(/C=C2/C(=O)NC(=O)N(Cc3ccco3)C2=O)cc1`, in assay [10], the Potency is 100 µM (active).

With `O=C1NC(=S)NC(=O)C1=Cc1ccc2c(c1)CCN2CCCCl`, the Potency in assay [10] was 2.51 µM (active).

In the case of `CC1(C)[C@@H](C=C(Cl)Cl)[C@@H]1C(=O)OCc1c(F)c(F)cc(F)c1F`, the Potency result in assay [11] and in [12] was “inactive” each time.

For `CCCCCC(O)C1C(=O)OC(C)C(O)\C=C/C=C\C=C/C=C\C=C(\C)C(O)C(O)C(O)CC(O)CC(O)CC(O)CC(O)CC1O` (stereo unspecified), the Potency result in [11] is “inactive”.

Turning to `C[C@@H]1CC[C@H]2[C@@H](C)C(=O)O[C@@H]3OC4(C)CC[C@@H]1C32OO4` (stereo partly specified), the Potency result in assay [11] and in assay [12] was “inactive” each time.

In the case of `Cc1ccc2c(c1)[C@@H]1CN(C)CC[C@H]1N2`, the Potency entry in [11] and in assay [12] was “inactive” throughout.

`CC1(C)S[C@@H]2[C@H](N)C(=O)N2C1C(=O)O` (stereo partly specified): the Potency entry in assay [11] is “inactive”.

As to `COc1ccc2c3c1O[C@H]1[C@@H](O)C=C[C@H]4C(C2)NCCC341` (stereo partly specified), the Potency entry in assay [11] and in [12] was “inactive” each time.

As to `OCC(O)[C@H]1O[C@@H]2O[C@H](C(Cl)(Cl)Cl)O[C@@H]2[C@H]1O` (stereo partly specified), in assay [12], the Potency result is “inactive”.

With `C[C@]12C=CC(=O)C=C1CC[C@@H]1C2CC[C@]2(C)OC(=O)CCC12` (stereo partly specified), the Potency entry in assay [11] and in assay [12] was “inactive” throughout.

Consider `C[C@H](CCC(=O)O)[C@H]1CC[C@@H]2[C@H]3CC[C@H]4C[C@H](O)CC[C@]4(C)[C@@H]3CC[C@@]21C`, for which the Potency in assay [10] was 100 µM (active).

On to `CCCCCc1cc(O)c2c(c1)OC(C)(C)C1CC=C(C)CC21` (stereo unspecified), for which, in assay [11], the Potency result was “inactive”.

For `Nc1nc(/C(=C/CC(=O)O)C(=O)NC2C(=O)N3C(C(=O)O)=CCSC23)cs1` (stereo unspecified), the Potency in [10] is 12.6 µM (active).

Consider `Oc1cc(O)c2c(c1)OC(c1cc(O)c(O)c(O)c1)C(O)C2` (stereo unspecified), for which the Potency in assay [10] is 5.01 µM (active).

As for `[S]=[Sb][S][Sb]=[S]`, the Potency result in assay [11] and in [12] was “inactive” each time.

On to `CN1C2CCC1C(C(=O)O)C(OC(=O)c1ccccc1)C2` (stereo unspecified), for which the Potency result in [12] was “inactive”.

Regarding `CCOC(=O)/C=C(C)/C=C/CC(C)CCCC(C)C` (stereo unspecified), the Potency entry in assay [11] and in [12] was “inactive” in each case.

For the compound `O=c1c2ccccc2nc(/C=C/c2cccnc2)n1Cc1ccccc1`, the Potency in assay [10] is 14.1 µM (active).

For `CC(=O)Nc1ccc(N=Cc2c(O)n(Cc3ccco3)c(=O)[nH]c2=O)cc1`, in assay [10], the Potency was 22.4 µM (active).

In the case of `Cc1cc(C)cc(C(=O)OC2CC3CCC(C2)N3C)c1` (stereo unspecified), in assay [11], the Potency result was “inactive”.

For `C=C1Nc2ccccc2C(=O)N1c1ccccc1C`, the Potency result in assay [11] was “inactive”.

Take `C=CC[N+]1(C)CCC23c4c5ccc(O)c4O[C@H]2C(=O)CC[C@@]3(O)C1C5` (stereo partly specified): the Potency entry in assay [12] is “inactive”.

For the compound `CCCN1CCCC2Cc3nc(N)ncc3CC21` (stereo unspecified), the Potency result in [11] and in [12] was “inactive” in each case.

As for `CCOc1ccc2nc(N=Nc3c(O)[nH]c(=O)[nH]c3=O)sc2c1`, in assay [10], the Potency was 100 µM (active).

Take `C[C@H](N)Cc1ccccc1`: the Potency entry in assay [11] and in assay [12] was “inactive” each time.

Take `Nc1nc(O)c(-c2ccccc2)o1`: the Potency result in [11] and in [12] was “inactive” each time.

As for `OC[C@@H](O)[C@H]1O[C@@H]2OC(C(Cl)(Cl)Cl)O[C@H]2[C@H]1O` (stereo partly specified), the Potency result in [12] is “inactive”.

With `CC1OC(O[C@H]2C[C@@H](O)[C@]3(CO)[C@@H]4C(CC[C@]3(O)C2)[C@@]2(O)CC[C@H](C3=CC(=O)OC3)[C@@]2(C)C[C@H]4O)C(O)C(O)C1O` (stereo partly specified), in [12], the Potency entry is “inactive”.

On to `[O]=[Sb]([OH])([OH])[c]1ccccc1`, for which the Potency in assay [10] was 6.31 µM (active).

Regarding `CC(C)(O/N=C(\C(=O)N[C@@H]1C(=O)N2C(C(=O)[O-])=C(C[n+]3ccccc3)CS[C@@H]12)c1csc(N)n1)C(=O)O`, the Potency in assay [10] was 15.8 µM (active).

With `O=C1NC(=O)N(c2ccc3c(c2)OCO3)C(=O)/C1=C\c1ccc(-c2ccccc2C(=O)O)o1`, the Potency in [10] is 3.16 µM (active).
